From PubChem BioAssay
Only some compounds are listed: those with a hit (about 12% of all), similar ones and a draw of the others.
HCV inhibitor: inhibitors of hepatitis C virus infection. Huh7.5.1 HCVcc-Cre infection, luciferase reporter, 44 h. Potency, µM (series often up to 41.8 µM), for the others: at the top dose activity change, negative = inhibition, most hits filed as inhibitors. 340,000 tested, 3.4% active; also: potency is read from the fitted curve at half-maximal effect; % is scaled to controls: 0 for no effect and ±100 for the full control effect
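Luciferase read-out (15 sec integration) after a 15 min room-temperature substrate step quantifies HCVcc-Cre infection. Cells, 1,000 per well, had compound added 4 h post-plating, then virus at ~0.5 moi, and were cultured 44 h.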
Pf growth 48h: inhibits P. falciparum growth in the first generation, 48 h; P. falciparum luciferase growth in erythrocytes, 48 h; Potency, µM (doses to about 28.7 µM), for inactives: top-dose activity change, negative = inhibition, actives largely listed as inhibitors; 310,000 tested, 5.9% active; AID 504832; also: potency is read from the fitted curve at half-maximal effect; % is scaled to controls: 0 for no effect and ±100 for the full control effect
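Cell-based growth assay: transgenic P. falciparum expressing firefly luciferase, cultured in red cells within RPMI 1640 containing 0.5% w/v Albumax, 24 mM bicarbonate and gentamycin. A drop in luciferase activity indicates inhibition.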
SARS PLpro yeast: blocks SARS-CoV papain-like protease in a yeast assay; S. cerevisiae expressing SARS-CoV PLpro, growth rescue; Potency, µM (highest dose often 32.9 µM), for inactives: at the top dose activity, positive = growth rescue, actives largely listed as activators; 330,000 tested, 0.19% active; calls by dose curve; also: potency is read from the fitted curve at half-maximal effect; 0% is about no effect; nearly all actives have a fitted effect of over 55% in size
NS1 function inh: influenza NS1 inhibition; 270,000 tested, 0.4% active; AID 2326; Potency, µM (top dose mostly 46.1 µM), for the others: at the highest dose activity, positive = more growth; calls by dose curve; also: potency is read from the fitted curve at half-maximal effect; actives are rising curves; nearly all actives have a fitted effect of over 50% in size
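Compounds were scored for reversing the slow growth caused by influenza A NS1 in S. cerevisiae, measured by optical density at 600 nm. Assay medium contained 2% galactose at pH 6.0; NS1-free yeast of the same strain were the positive control.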
Pf growth 96h: P. falciparum growth inhibition at 96 hour, primary screen for plastid delayed-death inhibitors | 320,000 tested, 6.9% active | AID 504834 | Potency, µM (titrated, usually from 28.7 µM), for the others: at the highest dose activity change, negative = inhibition, most hits filed as inhibitors | P. falciparum luciferase reporter growth, 96 h; also: potency is read from the fitted curve at half-maximal effect; % is scaled to controls: 0 for no effect and ±100 for the full control effect
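Infected RBCs, 2% Hct / 0.05% parasitemia final; luciferase-reporter P. falciparum; cpd 96 h, 37 C, 5% CO2; luciferase detection reagent; luminescence.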
AMA1-RON2 inh: disrupts binding of P. falciparum AMA1 to RON2; AlphaScreen AMA1-biotinylated RON2 peptide binding; Potency, µM (titrated, usually from 58.2 µM), without a hit: at the top dose activity change, negative = inhibition, most hits filed as inhibitors; 360,000 tested, 0.2% active; AID 720542;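 also: potency is read from the fitted curve at half-maximal effect; 0% = vehicle wells and -100% = peptide control; nearly all actives have a fitted effect of over 45% in size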
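AMA1 (3D7) with his tag at 25 nM final met compounds first, then biotinylated RON2 peptide at 25 nM; detection used donor plus acceptor beads, 10 µg/mL apiece, read by AlphaScreen after 30 min at room temperature.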
NS1 inh valid: validation of influenza NS1 protein function inhibitors; shares compounds with NS1 function inh; influenza NS1 function cell assay, 15-point titration; activity change, negative = inhibition, % at 32.9 µM; 1,400 tested, under 10 active; AID 492980; calls by dose curve; also: 0% is about no effect
Flu PR8 replic: influenza NS1 inhibitors: inhibition of influenza A/PR/8/34 replication. shares compounds with NS1 function inh. MDCK infected influenza A/PR/8/34, virus titer TCID50; hits give low values. virus titer (log TCID50), log10 TCID50 at 5 µM. 95 tested, 30% active; call rule not given here
The depositor's hits bear a star; ? = inconclusive; nt = not tested or not shown; [ ] = another dose, or the depositor's remark. Unless noted, calls follow the shape of the dose curve; as a rule, active = well fitted curve in the direction sought with a large enough effect; inconclusive = small, poorly fitted or top-dose-only effect, or another doubt; inactive = no such curve, though single readings can be large; an effect the other way counts as inactive or inconclusive.

SMILES	HCV inhibitor	Pf growth 48h	SARS PLpro yeast	NS1 function inh	Pf growth 96h	AMA1-RON2 inh	NS1 inh valid	others
CC(C)C[C@@H](CN1CCC[C@@H]1CN1C(=S)NC[C@@H]1Cc1ccc(O)cc1)N1C[C@H](Cc2ccc(O)cc2)N(CC2CCCCC2)C1=S	nt	nt	nt	nt	nt	17.2%	nt
CCNC(=O)C1(C)CCCN(C(=O)/C=C/c2ccccc2)C1 (stereo unspecified)	nt	nt	nt	nt	nt	-9.6%	nt
CSC(=NC#N)N1CCN(c2ccc([N+](=O)[O-])cc2)CC1	?	?	1.4%	2.8%	-17.1%	3.3%	nt
CCOC(=O)C1(C)CCN1C(=O)c1cc(F)ccc1C (stereo unspecified)	nt	nt	nt	nt	nt	2.4%	nt
COc1cccc(OC)c1C(=O)Nc1nc(-c2ccccc2)cs1	?	?	5.7%	12.6µM*	2.9%	-0.4%	-16.3
CCCCCCn1c(COc2ccccc2F)nnc1SCC(=O)c1c(N)n(C)c(=O)n(C)c1=O	14.3%	?	-12.4%	?	?	nt	-3.5
CCN(CC)CCn1c(NC(=O)c2ccc(C(F)(F)F)cc2)nc2ccccc21	16.1%	-7.9%	1.1%	nt	?	83.8%	nt
C=CCOCCN(C)C1=NS(=O)(=O)c2cc([N+](=O)[O-])ccc21	?	?	0.3%	-0.1%	-26.9%	3.2%	nt
Nc1ccc(-c2nc3cc(N)ccc3n2CCO)cc1	5.1%	12.6%	0.9%	7.94µM*	30.0%	7.5%	2.2
CC(N=Cc1c(O)[nH]c(=O)[nH]c1=O)c1ccccc1 (stereo unspecified)	11.6%	-19.6%	-7.5%	10µM*	?	-13.6%	-0.3
O=C(/C=C/c1cccnc1)c1cccc(O)c1	?	-27.2%	-0.9%	?	-16.0%	-21.1%	?
CCOCCCNCc1ccc(Cl)cc1	-0.4%	18.6%	-3.2%	-5.0%	37.2%	-9.1%[2.32 µM]	nt
O=C(C1CCN(S(=O)(=O)N2CCOCC2)CC1)N1CCN(c2ccccc2F)CC1	-3.3%	-3.9%	-3.0%	nt	-3.9%	18.2%	nt
COc1ccc(NC(=S)NCCC(c2ccccc2)c2ccccc2)c(OC)c1	?	?	-1.7%	11.2µM*	?	45.8%	?
CCN(CC(=O)NC1CCS(=O)(=O)C1)C(C)C(=O)Nc1ccc(F)cc1 (stereo unspecified)	14.1%	-4.3%	-0.9%	nt	12.3%	23.4%	nt
CC1Cc2nc(SCC(=O)Nc3nccs3)n(Cc3ccccc3)c(=O)c2S1 (stereo unspecified)	9.8%	3.29µM*	16.0%	20µM*	1.47µM*	-2.5%	-17.1
Oc1c(C(c2ccccc2)N2CCCCC2)sc2ncnn12 (stereo unspecified)	-12.6%	?	1.3%	?	?	0.0%	0.6
O=C(C1=NN(c2ccccc2)C2C(=O)N(c3ccccc3Cl)C(=O)C12)c1ccccc1 (stereo unspecified)	3.8%	1.0%	-8.9%	5.62µM*	?	20.0%	-29.0	Flu PR8 replic=8
O=C(Nc1ccc(Cl)cc1F)C1CCN(S(=O)(=O)c2cccc3nonc23)CC1	?	-8.6%	2.6%	26.1%	?	-6.9%	nt
Cc1cc(C)cc(NC(=O)CSc2nc3c(oc4ccccc43)c(=O)n2-c2ccccc2)c1	-26.2%	?	-5.6%	5.01µM*	?	-15.0%	?
NC(=O)Cn1nnc(-c2ccc(NC(=O)c3ccc(F)cc3)cc2)n1	17.7%	20.2%	2.3%	nt	?	-7.6%	nt
COc1ccc(C(=O)Nc2ccc(C(=O)c3ccccc3)cc2)cc1	?	nt	nt	nt	nt	13.4%	nt
CC(C)CCSc1nc2c(c(=O)[nH]c(=O)n2C)n1CCCc1ccccc1	3.3%	0.3%	-3.4%	?	5.86µM*	5.4%	-28.5
COc1cccc(N2CC(O)=C(c3ccccc3)C2=N)c1	12.7%	-9.0%	18.3%	7.08µM*	-0.1%	-11.3%	0.5
CCOc1ccc(OCC)c(NS(=O)(=O)c2cccc3nsnc23)c1	-3.6%	-17.3%	-0.6%	?	37.8%	-18.9%	2.5
SMILES	HCV inhibitor	Pf growth 48h	SARS PLpro yeast	NS1 function inh	Pf growth 96h	AMA1-RON2 inh	NS1 inh valid	others
COc1cccc(N(C(=O)Cn2nnc(-c3ccc(C)cc3)n2)C(C(=O)NC(C)(C)C)c2c[nH]c3ccccc23)c1 (stereo unspecified)	?	11.7µM*	-1.2%	?	2.33µM*	?	16.6
Cc1cc(NC(=O)C(C)SCC(=O)NCc2ccc(F)cc2)no1 (stereo unspecified)	29.1%	?	2.1%	nt	-19.9%	-0.2%	nt
Cc1ccc(S(=O)(=O)N(C)C)cc1-n1c(SCC(=O)Nc2ccc(F)cc2)nc2ccccc2c1=O	?	9.28µM*	1.9%	12.6µM*	9.28µM*	9.2%	16.9
CCn1c(CNc2ccc(F)cc2)nnc1SCC#N	21.4%	9.9%	-0.4%	4.3%	16.3%	-12.1%	nt
CCCOc1ccc(/C=N/NC(=O)CN2CCCCC2)cc1OCC	-17.3%	-19.0%	-1.3%	12.4%	0.5%	0.0%	nt
Cc1ccc(S(=O)(=O)c2nnn3c2nc(N2CCOCC2)c2ccccc23)c(C)c1	?	?	-1.5%	10.9%	14.1%	?	nt
Cn1cnnc1SCC(=O)Nc1ccccc1Sc1ccccc1	3.1%	-21.6%	11.4%	0.891µM*	?	-0.9%	-1.1
COc1ccc(S(=O)(=O)Nc2cccc3c2O[C@H](CN(C)C(=O)Nc2ccc(C(F)(F)F)cc2)[C@@H](C)CN([C@H](C)CO)C3=O)cc1	-23.8%	nt	-17.8%	nt	nt	-10.2%	nt
COc1ccc(C(CNC(=O)CSc2ccc(Br)cc2C)N2CCOCC2)cc1 (stereo unspecified)	-0.1%	?	3.7%	nt	?	-10.6%	nt
Cc1cc2ccccc2cc1C(=O)c1ccccc1	-12.0%	nt	nt	nt	nt	29.1%	nt
COc1cccc(-c2ccc(NC(=O)C3CCCN(Cc4cccc(C)n4)C3)cc2)c1 (stereo unspecified)	nt	nt	nt	nt	nt	15.7%	nt
O=C(O)C1CCC(CNS(=O)(=O)c2ccccc2)CC1 (stereo unspecified)	1.9%	6.2%[0.00184 µM]	0.4%	-0.1%	5.3%	2.3%	nt
Cc1ccc(-c2cc(C(=O)Nc3sc4c(c3C(=O)NCc3ccco3)CCC4)[nH]n2)c(O)c1	-6.8%	?	-10.3%	?	?	87.9%	3.4
COc1ccc(-c2noc(CCC(=O)O)n2)cc1	11.2%	-0.2%	?	3.55µM*	?	3.2%	-30.0
